High-throughput results from PubChem.
GALC G270D up: enhancers of human galactocerebrosidase G270D mutant activity in cells | P54803 | 145M-Twi-hGALC-G270D cells (Twitcher mouse brain line with human GALC G270D), HMU-beta-Gal fluorescence, 48 h | Potency, µM (top dose mostly 57.5 µM), usual class: activators | hit rate 0.1% among 45,000 | AID 1159614; also: nearly all actives have a fitted effect of over 65% in size
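Fluorescence readout: HMU-β-gal cleavage by mutant GALC (0.1 mM final, citrate/phosphate pH 5.2 with 1 mg/mL taurocholate), stopped with carbonate/bicarbonate plus Triton X-100. Cells: murine Twitcher 145M-Twi expressing human G270D GALC; qHTS for activators.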
GPR32 ag: GPR32 (DRV1) agonism, beta-arrestin recruitment; O75388; AID 1346428; activation, % at 76.9 µM; hit rate 2.5% among 48,000; CHO-K1 GPR32 beta-arrestin PathHunter luminescence, 90 min; zero percent set by DMSO-only wells;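 active = activation of at least 60% and not above a set upper limit, about 1 call in 100 departs from these limits; inconclusive = activation of 40% to 60%, or above that upper limit; inactive = activation under 40%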
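Using DMSO wells as EC0, agonist-induced signal was taken as chemiluminescence from beta-Gal reconstituted upon beta-arrestin recruitment to GPR32 in CHO-K1 cells after 90 min compound treatment.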
FH mod: Identification of activators of human fumarate hydratase by quantitative high-throughput screening; Fumarate hydratase, mitochondrial (Homo sapiens), P07954; FH coupled MDH/diaphorase resazurin fluorescence, 15 min; Potency, µM (highest dose often 79.9 µM), most hits filed as inhibitors; hit rate 0.22% among 54,000; also: the screen sought activators but most active calls are inhibition curves; nearly all actives have a fitted effect of over 45% in size
Target sequence (P07954 whole entry, looked up): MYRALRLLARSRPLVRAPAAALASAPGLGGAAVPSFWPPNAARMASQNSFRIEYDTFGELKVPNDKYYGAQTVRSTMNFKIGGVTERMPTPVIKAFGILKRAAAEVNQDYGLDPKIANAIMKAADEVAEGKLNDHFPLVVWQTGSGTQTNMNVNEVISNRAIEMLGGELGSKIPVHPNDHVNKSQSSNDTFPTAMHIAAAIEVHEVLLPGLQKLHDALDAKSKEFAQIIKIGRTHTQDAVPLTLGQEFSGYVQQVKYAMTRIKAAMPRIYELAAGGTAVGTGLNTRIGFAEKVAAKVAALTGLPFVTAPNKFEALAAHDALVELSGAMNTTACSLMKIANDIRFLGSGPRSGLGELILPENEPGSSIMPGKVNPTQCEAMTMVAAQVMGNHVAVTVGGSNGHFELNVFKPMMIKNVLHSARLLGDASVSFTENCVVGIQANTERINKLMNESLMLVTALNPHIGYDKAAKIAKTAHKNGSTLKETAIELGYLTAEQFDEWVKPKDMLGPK
HTT-AS act: activates huntingtin-antisense promoter activity | HEK293 HTT-AS promoter firefly luciferase reporter, 24 h; response scale: percent change from vehicle, -100% = no light | Potency, µM (titrated, usually from 57.5 µM), usual class: activators | hit rate 0.24% among 48,000 | AID 1508624; also: nearly all actives have a fitted effect of over 55% in size
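HEK293 cells carrying firefly luciferase reporters were seeded at 2,500 per well in Opti-MEM and cultured for 24 h. They were then treated with compounds at up to 57.5 uM final for 24 h at 37 degrees C before Dual-Glo luminescence readout.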
HTT prom inh: inhibitors of huntingtin promoter activity; HEK293 HTT promoter firefly luciferase reporter, 24 h; AID 1508623; hit rate 0.93% among 48,000; Potency, µM (top dose mostly 57.5 µM), hits mostly inhibitors; also: nearly all actives have a fitted effect of over 50% in size
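Luminescence was read after Dual-Glo reagent and a 10 min room-temperature incubation. Values were normalized to vehicle (0% activity) and zero RLU (-100% activity). Reporter HEK293 cells had been exposed to compounds (up to 57.5 uM final) for 24 h.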
NTMT1 inh: inhibitors of human N-terminal methyltransferase NTMT1. Q9BV86. NTMT1 MTase-Glo SAH luminescence, purified enzyme. Potency, µM (highest dose often 114 µM), hits mostly inhibitors. hit rate 2.5% among 59,000; also: nearly all actives have a fitted effect of over 65% in size
Target sequence (Q9BV86 whole entry, looked up): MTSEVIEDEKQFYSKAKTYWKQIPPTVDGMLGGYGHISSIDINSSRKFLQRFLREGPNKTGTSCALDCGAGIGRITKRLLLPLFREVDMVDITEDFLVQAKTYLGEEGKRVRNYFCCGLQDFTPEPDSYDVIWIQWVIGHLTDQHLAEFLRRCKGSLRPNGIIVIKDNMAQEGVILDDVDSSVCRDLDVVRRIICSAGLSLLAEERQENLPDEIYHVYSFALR
Of the large screens only hits and unclear results are named; the others gave an inactive call; ! = not confirmed by another sample. Rows were chosen to be rich in hits. Some 4.7% of all compounds tested hit in one or more screens of this group. Unless noted, calls follow the shape of the dose curve; as a rule, active = well fitted curve in the direction sought with a large enough effect; inconclusive = small, poorly fitted or top-dose-only effect, or another doubt; inactive = no such curve, though single readings can be large; an effect the other way counts as inactive or inconclusive.

C[C@@H]1O[C@@H](O[C@H]2[C@H](O)[C@@H](O)[C@H](OC3CCC4(C)C5CCC(C)(C(CO)OC6OC(CO)C(O)C(O)C6O)CC5=CCC4C3(C)C)O[C@@H]2CO)[C@H](O)[C@H](O)[C@H]1O (stereo not given in full)	FH mod inconclusive (no result: GALC G270D up, GPR32 ag, HTT-AS act, HTT prom inh)
COc1ccc(COC(=O)C2=C(C)NC(=O)CC2c2cccc(Cl)c2Cl)cc1 (stereo not given)	none
C[C@H](Cc1ccccc1)Nc1ncnc2c1ncn2[C@@H]1O[C@H](CO)C(O)[C@H]1O (stereo not given in full)	none (no result: GALC G270D up, GPR32 ag, HTT-AS act, HTT prom inh, NTMT1 inh)
O=C(Nc1cnccc1Cl)N1CCN(Cc2ccc3c(c2)OC(F)(F)O3)CC1	none (no result: GALC G270D up, GPR32 ag, FH mod, HTT-AS act, HTT prom inh)
COC(CCc1ccc(O)cc1)CC(=O)CCc1ccc(O)cc1 (stereo not given)	none (no result: GALC G270D up, GPR32 ag, HTT-AS act, HTT prom inh)
Cc1cc(NCc2ccc(-c3cccnc3)cc2)nc(-c2ccccc2C(C)C)n1	none (no result: GALC G270D up, GPR32 ag, FH mod, HTT-AS act, HTT prom inh)
CC(C)(C)c1ccc(NC(=O)N2CCN(c3ncccc3Cl)CC2)cc1	none (no result: GALC G270D up, GPR32 ag, HTT-AS act, HTT prom inh)
C[N+](C)(CCOc1ccccc1)Cc1cccs1	NTMT1 inh 14µM
Cc1cccc2oc(NC3=NC(c4[nH]ncc4Cl)C4=C(CCCC4=O)N3)nc12 (stereo not given)	none (no result: GALC G270D up, GPR32 ag, FH mod, HTT-AS act, HTT prom inh)
COc1cc(O)c(C(CC(=O)N2C[C@H](C)C[C@H](C)C2)c2ccc3c(c2)OCO3)c(OC)c1 (stereo not given in full)	none (no result: GALC G270D up, GPR32 ag, FH mod, HTT-AS act, HTT prom inh)
Cc1c(F)cccc1NC(=O)Nc1ccc(Cl)c(S(=O)(=O)[C@H]2CCCNC2)c1O	none (no result: GALC G270D up, GPR32 ag, FH mod, HTT-AS act, HTT prom inh)
O=C(Nc1nc2ccc(F)cc2s1)c1nc(S(=O)(=O)Cc2ccccc2)ncc1Cl	GPR32 ag 91, HTT prom inh inconclusive
COc1cccc(CNC(=O)Cn2c(=O)n3nc(-c4cccc(C)c4)nc3c3ccccc32)c1	none
CCC1(O)CC2CN(CCc3c([nH]c4ccccc34)[C@@](C(=O)OC)(c3cc4c(cc3OC)N(C=O)C3[C@]45CCN4CC=C[C@@](CC)([C@@H](OC(C)=O)[C@]3(O)C(=O)OC)[C@H]45)C2)C1 (stereo not given in full)	none (no result: GALC G270D up, HTT-AS act, HTT prom inh, NTMT1 inh)
O=C(OCc1ccccc1)N1CCN(C(=O)[C@H](Cc2ccc(O[S+](=O)([O-])c3cccc4cnccc34)cc2)N[S+](=O)([O-])c2cccc3cnccc23)CC1	none (no result: GALC G270D up, GPR32 ag, FH mod, HTT-AS act, HTT prom inh)
CCCCn1c(NCc2cc(Cl)ccc2O)nc2ccccc21	GPR32 ag 102, HTT prom inh inconclusive
Clc1cc(Cl)c2c(c1)N=C1CCCCCN1C2	none (no result: GALC G270D up, GPR32 ag, HTT-AS act, HTT prom inh)
NCCS	NTMT1 inh 32µM
CO[C@H]1C[C@@H]2CC[C@@H](C)[C@@](O)(O2)C(=O)C(=O)N2CCCC[C@H]2C(=O)O[C@H]([C@@H](C)C[C@@H]2CC[C@@H](O)[C@H](OC)C2)CC(=O)[C@H](C)/C=C(\C)[C@@H](O)[C@@H](OC)C(=O)[C@H](C)C[C@H](C)/C=C/C=C/C=C/1C	none (no result: GALC G270D up, GPR32 ag, HTT-AS act, HTT prom inh)
Cc1ccccc1Nc1c(-c2ccccc2)nc2cccc(C)n12	none
O=C(Nc1ccc(Cl)c(C(F)(F)F)c1)C1CCN(S(=O)(=O)c2cccc3nonc23)CC1	GPR32 ag 79, HTT prom inh inconclusive
CCN(CC)CCOc1ccc(/C(=C(\Cl)c2ccccc2)c2ccccc2)cc1	GPR32 ag 91, NTMT1 inh inconclusive
COc1ccc2c(CNCCc3ccco3)c(C(=O)O)n(Cc3ccc(F)cc3)c2c1	none
CC1OC(O[C@H]2CC[C@@]3(C)C(CC[C@]4(C)C3CC=C3C5CC(C)(C)CC[C@]5(C(=O)OC5OC(CO)C(OC6OC(COC7OCC(O)C(O)C7O)C(O)C(O)C6O)C(O)C5O)CC[C@]34C)C2(C)C)C(O)C(O)C1OC1OCC(OC2OCC(O)C(O)C2O)C(O)C1O (stereo not given in full)	none (no result: GALC G270D up, GPR32 ag, HTT-AS act, HTT prom inh)
CCOc1ccc(S(=O)(=O)NCCc2csc3nc(-c4ccc(F)cc4)nn23)cc1	HTT prom inh 25µM
O=C(NCC(c1cccs1)S(=O)(=O)c1cccs1)c1ccc(Cl)cc1 (stereo not given)	GPR32 ag 100
O=S(=O)(Nc1cccc(Cl)c1)c1ccc2[nH]c3c(c2c1)CCCCCC3	GPR32 ag 62, FH mod inconclusive, HTT prom inh inconclusive
CN(C)c1ccc(Nc2c3ccc(NC(=O)CCN4CCCC4)cc3nc3cc(NC(=O)CCN4CCCC4)ccc23)cc1	NTMT1 inh 6.3µM (no result: GALC G270D up, GPR32 ag, HTT-AS act, HTT prom inh)
COc1ccc(CNC(=O)c2nc(Cn3nc(C)c(Br)c3C)no2)cc1OC	NTMT1 inh 89µM
CC(=O)C=C=C1C(C)(C)CC(O)CC1(C)O[C@@H]1O[C@H](CO[C@H]2OC[C@](O)(CO)[C@H]2O)[C@@H](O)[C@H](O)[C@H]1O (stereo not given in full)	none (no result: GALC G270D up, GPR32 ag, HTT-AS act, HTT prom inh)
Cc1ccc(-n2ncc3c(NCC(C)C)ncnc32)c(C)c1	GPR32 ag 62
CC(=O)c1cccc(NS(=O)(=O)c2cccc(S(=O)(=O)c3ccc(Br)cc3)c2)c1	GPR32 ag 63, HTT prom inh 32µM
Cc1cc(NC(=O)CN(C)S(=O)(=O)c2ccc3c(c2)CCCC(=O)N3)ccc1Br	HTT prom inh 25µM
Cc1cccc(N2CCN(S(=O)(=O)c3csc(C(N)=O)c3)CC2)c1C	HTT prom inh 14µM
C=C1C(O)C(OC(=O)c2ccccc2)C2C(C)(C(=O)O)CCCC2(C)C1CC/C(C)=C\CO (stereo not given)	none (no result: GALC G270D up, GPR32 ag, HTT-AS act, HTT prom inh)
CCC(=O)Nc1ccc2nc(SCCOc3cccc(C)c3)sc2c1	GPR32 ag 86, HTT prom inh inconclusive
CC(=O)O[C@@H]1C[C@@H](OC(C)=O)C(C)(C)/C=C/[C@H](C)[C@H](OC(C)=O)[C@@]2(O)C[C@H](C)[C@H](OC(=O)c3ccccc3)[C@@H]2/C=C/1C	none (no result: GALC G270D up, GPR32 ag, HTT-AS act, HTT prom inh)
O=C(NCC(c1cccs1)S(=O)(=O)c1cccs1)c1ccc(F)c(F)c1 (stereo not given)	GPR32 ag 95, NTMT1 inh inconclusive
Cc1cccc(-c2nc3c4ccccc4n(CC(=O)Nc4cccc(F)c4)c(=O)n3n2)c1	GPR32 ag 76
COc1ccc(S(=O)(=O)N(CC(=O)Nc2ccccc2Br)Cc2ccccc2)cc1	HTT prom inh inconclusive, NTMT1 inh inconclusive
Cc1cc(Br)ccc1NC(=O)C(Cc1ccccc1)NS(=O)(=O)c1ccc(Br)s1 (stereo not given)	GPR32 ag 65
Fc1ccc(Nc2nc3nonc3nc2Nc2cccc(C(F)(F)F)c2)cc1	FH mod inconclusive, HTT prom inh 1.3µM
Cc1ccc(C(=O)NCC(c2cccs2)S(=O)(=O)c2cccs2)cc1C (stereo not given)	FH mod inconclusive
CC(C)Oc1ccc(-c2cnc3c(-c4ccnc5ccccc45)cnn3c2)cc1	none (no result: GALC G270D up, GPR32 ag, HTT-AS act, HTT prom inh)
CCOC(=O)c1c(C)nn(-c2cccc([N+](=O)[O-])c2)c1C	none (no result: GALC G270D up, GPR32 ag, HTT-AS act, HTT prom inh)
CC#Cc1cncc(-c2ccc3c(c2)[C@@]2(N=C(C)C(N)=N2)C2(CCC(OC)CC2)C3)c1 (stereo not given in full)	none (no result: GALC G270D up, GPR32 ag, FH mod, HTT-AS act, HTT prom inh)
COc1ccccc1S(=O)(=O)Cc1ccc(C(=O)NCc2ccc(Cl)cc2)o1	GPR32 ag 98, HTT prom inh inconclusive
